Assay outcomes deposited in PubChem by National Center for Advancing Translational Sciences (NCATS).
MCF10A rerep: inducers of DNA re-replication in MCF 10A breast cells; MCF 10A DNA re-replication, Hoechst nuclear intensity, 48 h; Potency, µM (highest dose often 46.1 µM), without a hit: at the highest dose activity, positive = re-replication, actives largely listed as activators; hit rate 2.9% among 350,000; AID 624296; note: % of control where 0% means no effect; nearly all actives have a fitted effect of over 50% in size
KB-V1 MDR tox: kills drug-selected multidrug resistant KB-V1 cells; KB-V1 MDR cells viability, CellTiter-Glo, 72 h; AID 1347076; hit rate 3.4% among 400,000; Potency, µM (doses to about 46.1 µM), hits mostly cytotoxic; note: % is set by controls: 0 for no effect and ±100 for the full control effect; nearly all actives have a fitted effect of over 60% in size
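qHTS viability screen in drug-selected KB-V1 MDR cells: 72 h compound treatment at 37 degrees C, ATP luminescence end point.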
ELG1 repair inh: inhibitors of ELG1-dependent DNA repair in HEK293T cells; hit rate 2.3% among 330,000; HEK293T ELG1-luciferase reporter, luminescence, 16 h; DNA damage induced by 5-fluorouridine; Potency, µM (titrated, usually from 46.1 µM), inactives show at the highest dose activity change, negative = inhibition, usual class: inhibitors; AID 504467; note: % is set by controls: 0 for no effect and ±100 for the full control effect; nearly all actives have a fitted effect of over 55% in size
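5-Fluorouridine DNA damage + compound/DMSO, 2,000 cells/well, 16 h, 37 °C/5% CO2. ONE-Glo, 30 min RT, luminescence. Readout = decrease in reporter signal.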
SW480 rerep: inducers of DNA re-replication in SW480 colon cancer cells | SW480 DNA re-replication, Hoechst DNA content imaging, 48 h | Potency, µM (top dose mostly 46.1 µM), for inactives: top-dose re-replication activation, actives largely listed as activators | hit rate 1.8% among 340,000; note: % of control where 0% means no effect; nearly all actives have a fitted effect of over 55% in size
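250 cells/well; 23 nL cpd via pin tool; 48 hr, 37 C, 5% CO2; Hoechst 40 min; imager read of total nuclear intensity, ex 405/em 500-530 nm.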
KB-3-1 cytotox: KB-3-1 parental cell cytotoxicity; Potency, µM (doses to about 46.1 µM), actives largely listed as cytotoxic; KB-3-1 viability, CellTiter-Glo ATP luminescence, 72 h; hit rate 1.4% among 400,000; note: % is set by controls: 0 for no effect and ±100 for the full control effect; nearly all actives have a fitted effect of over 60% in size
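Multi-concentration cytotoxicity screen in KB-3-1 cells grown in DMEM lacking phenol red with 10% FBS. After 72 h at 37 °C with compound, ATP-dependent luminescence was recorded.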
Active calls of the source: *; i = inactive; u = inconclusive; x = no result given; [ ] = remark or other dose. Most compounds without a hit are left out; they make up all but 8.2% or so of the library. Calls come from the whole dose curve; as a rule, active = well fitted curve in the direction sought with a large enough effect; inconclusive = small, poorly fitted or top-dose-only effect, or another doubt; inactive = no such curve, though single readings can be large; an effect the other way counts as inactive or inconclusive. Potency is the fitted concentration of half-maximal effect.

SMILES	MCF10A rerep	KB-V1 MDR tox	ELG1 repair inh	SW480 rerep	KB-3-1 cytotox
COc1ccc(C(C)=O)cc1COC(=O)Cc1n[nH]c(=O)c2ccccc12	6%	13µM*	2%	-3%	i
CC(C)N(Cc1nc(-c2ccccc2)no1)C(=O)CN1C(=O)c2ccccc2C1=O	2%	10µM*	-19%	0%	i
CCC(c1nnnn1-c1ccc2c(c1)OCCO2)N1CCN(C(C)=O)CC1 (centres undefined)	x	i	x	x	i
Cc1nnc(SCC(=O)N(C)CC(=O)Nc2ccccc2Cl)s1	25%	i	u	-37%	i
CC(=O)c1c(C)oc2ccc(NS(=O)(=O)c3ccc(C)cc3)cc12	7%	u	u	5%	i
O=C(Nc1cc(Cl)ccc1N1CCOCC1)c1cccnc1	-2%	i	0%	-3%	i
CCN(CC(=O)Nc1sc2c(c1C#N)CCC(C)C2)Cc1nc2ccccc2c(=O)[nH]1 (centres undefined)	59%	i	13µM*	18%	i
COc1ccc2[nH]c3c(c2c1)CCNC3C1CC=C(C)CC1 (centres undefined)	0.58µM*	u	8%	u	21µM*
N=c1oc2cc(O)ccc2cc1C(=O)Nc1nc2ccccc2s1	8.2µM*	i	u	2.9µM*	i
COc1ccc(-c2csc(N3CCN(c4cc(C)nc5ccccc45)CC3)n2)cc1OC	24%	16µM*	8.2µM*	u	i
CCOC(=O)C1=C(C)NC(C)=C(C(=O)OCC)C1C(=O)OCC(=O)NCCc1ccccc1	u	i	23µM*	u	u
COc1ccccc1-c1cnc(C(O)c2cc(Cl)cc(Cl)c2)[nH]1 (centres undefined)	x	i	x	x	i
Cc1ccc(NC(=O)C2CCN(S(C)(=O)=O)CC2)cc1	-2%	i	0%	-12%	i
CCc1nc2ccc(C(=O)NCCCN3CCCC3=O)cn2c1N(CC)C(C)=O	x	i	x	x	i
CCOC(=O)C1(C)CCN1C(=O)c1c(F)cccc1F (centres undefined)	x	i	x	x	i
CC1(C)Cc2c(sc(NC(=O)COc3ccc(Cl)cc3)c2C#N)C(C)(C)N1	u	i	2%	u	i
O=C(c1ccc(CSc2nc3ccncc3n2Cc2ccccc2F)cc1)N1CCCCCC1	x	i	x	x	i
O=C(NC(=S)Nc1ccccc1[N+](=O)[O-])c1ccccc1Cl	-4%	u	u	-35%	13µM*
CCCCn1c(NC(=O)c2ccccc2)c(C#N)c2nc3ccccc3nc21	1%	5.2µM*	8.2µM*	-1%	u
CC1(C(=O)NCc2cccs2)Cc2c(-c3ccccc3)ccnc2O1 (centres undefined)	x	u	x	x	5.8µM*
CCCOc1ccc(N2C(=O)C/C(=C\c3ccccc3)C2=O)cc1	2%	i	-4%	-1%	i
Cn1c(-c2ccccc2)n[nH]c1=S	1%	i	-1%	-9%	i
COCCCN1C(=O)C(CC(=O)NCCN2CCOCC2)CC(C(=O)N(C(C)C)C(C)C)=C1C (centres undefined)	x	i	x	x	i
CC(=O)N1CCOc2ccc(S(=O)(=O)NCC3CCC(C(=O)Nc4ccc(C)cn4)CC3)cc21 (centres undefined)	-4%	i	5.2µM*	4%	i
CCC(=O)N1CCC1(C)C(=O)Nc1cccc2c1CCCC2 (centres undefined)	x	i	x	x	i
SMILES	MCF10A rerep	KB-V1 MDR tox	ELG1 repair inh	SW480 rerep	KB-3-1 cytotox
O=C(NC1CCCCCCC1)c1ccc(F)c(S(=O)(=O)N2CCOCC2)c1	-4%	i	-5%	-6%	i
Nc1ccc(S(=O)(=O)NCC(=O)OCCOc2ccccc2)cc1[N+](=O)[O-]	15µM*	i	15%	-67%	i
Nc1nc2ccc(Cl)cc2cc1C(=O)NCCc1ccc(Cl)cc1Cl	x	u	x	x	i
O=C(CSc1nc2ccccc2c(=O)n1CCCN1CCOCC1)NC12CC3CC(CC(C3)C1)C2	u	9.2µM*	8%	-23%	i
CCOCCCNC(=O)c1ccc2c(c1)N(CC)C(=O)c1ccccc1S2=O (centres undefined)	6%	18µM*	-13%	5%	u
CCn1c2ccccc2c2nnc(SCC(=O)NC(CC(C)C)C(=O)OC)nc21 (centres undefined)	1%	5.2µM*	-19%	0%	i
COc1cc(C(=O)Nc2ccc(Cl)c(C(F)(F)F)c2)cc(OC)c1OC	u	u	5.2µM*	1%	i
COc1ccc(/C=C2\N=C(SC)N(c3ccccc3OC)C2=O)cc1	u	i	u	18µM*	u
COc1ccc(-c2nc(CSCC(=O)N3CCN(c4cccc(C)c4)C(C)C3)c(C)o2)cc1OC (centres undefined)	17%	u	15µM*	u	i
CC(C)C(NC(=O)c1ccccc1)C(=O)NC1=NCCS1 (centres undefined)	u	i	3%	8%	i
COc1ccc(CC2=C(O)c3ccccc3C(=O)C2=O)cc1	14%	i	-6%	1%	i
CC1=CC(C)C(/C=N/N=C(N)N)C(C)C1 (centres undefined)	u	i	5.8µM*	u	u
Cc1nnc(SCC(=O)Nc2ccc([N+](=O)[O-])cc2)n1CC1CCCO1 (centres undefined)	3%	i	1%	23µM*	i
CCOC(=O)N1CCN(CC(O)COc2ccc(OC)cc2C(C)(C)C)CC1 (centres undefined)	24%	3.7µM*	-5%	-2%	i
CCOc1ccc(CCNc2ncnc3onc(C)c23)cc1OCC	x	i	x	x	2.6µM*
CCOC(=O)CC[C@H](NC(=O)Cn1cnc2c(SC)nc(N)nc21)C(=O)OCC	-44%	i	10%	-23%	i
COc1cccc(C(=O)N/N=C(\CC(C)C)c2ccccc2)c1	-3%	i	-12%	6%	i
CC(NC(=O)CN(C)Cc1nc2ccccc2c(=O)[nH]1)c1ccccc1 (centres undefined)	0%	i	24%	-10%	i
Cc1cccc(CN2C(=O)[C@@H]3Cc4c([nH]c5ccccc45)C(C)(C)N3C2=O)c1	u	u	x	8%	u
CC(C)(C)C(=O)Nc1cccc(-c2nc3ccccc3[nH]2)c1	-8%	i	-12%	-4%[9.22 µM]	i
O=C1C2C3C=CC(C3)C2C(=O)N1CCc1ccccc1 (centres undefined)	16%	i	10%	0%	i
COc1ccc(C(CNc2ncnc3sc(C)c(C)c23)N(C)C)cc1 (centres undefined)	u	10µM*	-3%	u	u
CCC[n+]1c(/C=C/c2c(OC)cc(OC)cc2OC)ccc2ccccc21	x	i	x	x	1.3µM*
Cc1cccc(C(=O)Nc2cc(Cl)ccc2-n2cncn2)c1[N+](=O)[O-]	0%	i	17%	-222%	i
